Bioassay records as filed in PubChem.
Shown are actives, neighbours in structure and some others; about 0.9% of the full set was active somewhere.
RECQ1 inh-1: qHTS Assay for Inhibitors of RecQ-Like Dna Helicase 1 (RECQ1). ATP-dependent DNA helicase Q1 (Homo sapiens), P46063. RECQ1 DNA unwinding, red fluorescence kinetic read. Potency, µM (titrated, usually from 57.3 µM), inactives show at the highest dose activity, negative = inhibition, most hits filed as inhibitors. 240,000 tested, 0.54% active;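 also: plate controls were vehicle for no effect and no enzyme for full effect; nearly all actives have a fitted effect of over 30% in size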
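50 nM RECQ1T1 preincubated 15 min with compound in Tris pH 8.0 buffer with MgCl2, DTT, Tween-20 and 2.5 ug/ml poly(dI-dC); started with 200 nM TAMRA/BHQ-2 forked duplex and 2 mM ATP. Unwinding read as fluorescence (525/598 nm), two reads 2 h apart.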
RGS12 GoLoco inh: qHTS Assay for Inhibitors of RGS12 GoLoco Motif Activity (Red Fluorophore) | Guanine nucleotide-binding protein G(i) subunit alpha-1 (Homo sapiens), P63096 | Gai1:RGS12 GoLoco peptide FP, rhodamine, 10 min | Potency, µM (series often up to 61.6 µM), for the others: at the top dose activity, negative = inhibition, most hits filed as inhibitors | 230,000 tested, 0.44% active | AID 880, 2007; active = well fitted inhibition curve with a large enough effect, not every such curve was filed as active; inactive = no such curve, though single readings can be large or run the other way; also: nearly all actives have a fitted effect of over 30% in size
TRb SRC2 PPI: qHTS for Inhibitors of the Interaction of Thyroid Hormone Receptor and Steroid Receptor Coregulator 2; TRbeta-SRC2 peptide binding, fluorescence polarization; receptor liganded with 1 µM T3; 280,000 tested, 0.065% active; Potency, µM (top dose mostly 106 µM), inactives show at the highest dose activity change, negative = inhibition, hits mostly inhibitors; Thyroid hormone receptor beta (Homo sapiens), P10828; AID 1469, 2008;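 also: plate controls were bound peptide for no effect and peptide without receptor for full effect; nearly all actives have a fitted effect of over 50% in size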
Target sequence (P10828 whole entry, looked up): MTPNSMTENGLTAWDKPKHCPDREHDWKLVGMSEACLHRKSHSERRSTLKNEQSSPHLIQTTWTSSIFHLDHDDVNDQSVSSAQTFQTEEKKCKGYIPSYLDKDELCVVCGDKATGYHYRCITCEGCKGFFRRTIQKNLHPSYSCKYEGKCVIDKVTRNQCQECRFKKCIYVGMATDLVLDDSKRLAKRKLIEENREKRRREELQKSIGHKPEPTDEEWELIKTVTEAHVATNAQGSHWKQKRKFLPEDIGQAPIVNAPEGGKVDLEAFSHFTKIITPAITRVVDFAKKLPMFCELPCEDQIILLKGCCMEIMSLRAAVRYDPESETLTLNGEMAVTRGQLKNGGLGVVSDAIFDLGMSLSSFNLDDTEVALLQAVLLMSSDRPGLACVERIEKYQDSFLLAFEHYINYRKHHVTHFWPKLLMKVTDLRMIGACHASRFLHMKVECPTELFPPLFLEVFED
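Human TRb LBD (0.6 uM) plus Texas Red-labeled SRC2 peptide (20 nM), 1uM T3, 5% DMSO, 5 hr at ambient temperature. Decreased polarization (555/632 nm) flags inhibition; data normalized to free and bound peptide controls.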
BLM helicase inh: qHTS Assay for Inhibitors of Bloom's syndrome helicase (BLM). recombinant BLM DNA unwinding, fluorescence dequenching. 350,000 tested, 0.2% active. Potency, µM (series often up to 56.1 µM), for inactives: at the top dose activity change, negative = inhibition, actives largely listed as inhibitors. RecQ-like DNA helicase BLM (Homo sapiens), P54132;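 also: plate controls were vehicle for no effect and no enzyme for full effect; nearly all actives have a fitted effect of over 35% in size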
APE1 inh: qHTS Assay for Inhibitors of the Human Apurinic/apyrimidinic Endonuclease 1 (APE1); DNA repair nuclease/redox regulator APEX1 (Homo sapiens), P27695; recombinant APE1, TAMRA/BHQ-2 abasic DNA cleavage fluorescence; Potency, µM (doses to about 65.8 µM), without a hit: at the highest dose activity change, negative = inhibition, actives largely listed as inhibitors; 350,000 tested, 0.35% active;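 also: plate controls were vehicle for no effect and reference inhibitor for full effect; nearly all actives have a fitted effect of over 55% in size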
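APE1 at 0.75 nM preincubated 15 min at room temperature with compound. Reaction then started with 50 nM double-stranded THF-abasic substrate labelled with TAMRA/BHQ-2, and 525/598 nm fluorescence read kinetically. Activity taken as third-minus-first read difference, normalized to DMSO and NSC13755 controls.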
TexasRed fluor: Total Fluorescence Counterscreen for Inhibitors of the Interaction of Thyroid Hormone Receptor and Steroid Receptor Coregulator 2; TRb/SRC2 Texas Red total fluorescence interference; Potency, µM (doses to about 106 µM), for inactives: at the top dose fluorescence change, negative = quenching; 280,000 tested, 0.29% active; active = well fitted curve in either direction with a large enough effect
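Human TRβ ligand-binding domain (0.6 uM) and Texas Red SRC2 peptide (20 nM) in Tris buffer with 1 uM T3 and 5% DMSO were incubated with pinned compound for 5 hr at ambient temperature. Total fluorescence was computed as S + 2P (555/632 nm).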
RECQ1 inh conf: Confirmation qHTS Assay for Inhibitors of RecQ-Like Dna Helicase 1 (RECQ1). 610 tested, 28% active. shares compounds with RECQ1 inh-1. RECQ1 helicase DNA unwinding, fluorescence. Potency, µM (doses to about 229 µM), for inactives: at the top dose activity change, negative = inhibition, actives largely listed as inhibitors; also: nearly all actives have a fitted effect of over 45% in size
RECQ1 ADP FP: Counterscreen for RECQ1 Inhibitors: ADP Fluorescence Polarization Displacement Assay; shares compounds with RECQ1 inh-1; ADP fluorescence polarization displacement counterscreen; Potency, µM (highest dose often 228 µM), inactives show at the top dose activity change, negative = inhibition, actives largely listed as inhibitors; 530 tested, 27% active; also: nearly all actives have a fitted effect of over 45% in size
RECQ1 inh-2: Confirmation qHTS Assay for Inhibitors of RecQ-Like Dna Helicase 1 (RECQ1) - Round 2 Cherry Picks | shares compounds with RECQ1 inh-1 | Potency, µM (series often up to 119 µM), without a hit: at the top dose activity, negative = inhibition, actives largely listed as inhibitors | 1,100 tested, 15% active | recombinant RECQ1 DNA unwinding, red fluorescence; also: nearly all actives have a fitted effect of over 50% in size
* marks the source's active call; other numbers are inactive results; [ ] = another dose, or the depositor's remark. Unless noted, calls follow the shape of the dose curve; as a rule, active = well fitted curve in the direction sought with a large enough effect; inconclusive = small, poorly fitted or top-dose-only effect, or another doubt; inactive = no such curve, though single readings can be large; an effect the other way counts as inactive or inconclusive. Unless noted, % is scaled to controls: 0 for no effect and ±100 for the full control effect; potency is read from the fitted curve at half-maximal effect.

O=C(O)[C@H](C1NCCS1)N1Cc2ccccc2C1 (stereo partly specified) was read as RGS12 GoLoco inh 3%[14.2 µM].
Screening O=C(CC1N=C2c3ccccc3N=C(SCc3ccc(Cl)cc3)N2C1=O)NCCc1ccccc1 (stereo unspecified) returned TRb SRC2 PPI -3%, BLM helicase inh -6% and TexasRed fluor 0%.
For CCN(CC)S(=O)(=O)c1ccc2c(c1)nc(CN(C)C(=O)Nc1ccc(F)cc1)n2C the results were TRb SRC2 PPI 6%, BLM helicase inh -12% and TexasRed fluor 0%.
`O=C(Nc1cccc(Br)c1)c1cc(S(=O)(=O)N2CCCCC2)c[nH]1` gave TRb SRC2 PPI -6%, BLM helicase inh -1% and TexasRed fluor 1%.
CC(C)(C)c1cccc(C(C)(C)C)c1O was read as TRb SRC2 PPI 1%[201 µM] and TexasRed fluor -1%[201 µM].
`CCN(CC)S(=O)(=O)c1nnc(NC(=O)COc2ccc(C)cc2)s1` gave TRb SRC2 PPI 3%, BLM helicase inh -5% and TexasRed fluor -29%.
N#CC1=C2SCN(Cc3ccco3)CN2C(=O)CC1c1cccc2ccccc12 (stereo unspecified) was read as RECQ1 inh-1 inconclusive, RGS12 GoLoco inh -25%, TRb SRC2 PPI -3%, BLM helicase inh inconclusive, APE1 inh 13%, TexasRed fluor 2% and RECQ1 inh-2 -10%.
Cc1ccc(NC(=O)Cc2coc3ccc(C(C)C)cc23)c(C)c1 was read as TRb SRC2 PPI -5%, BLM helicase inh -3% and TexasRed fluor 4%.
For COc1ccc(NC(=O)c2noc3c2CCC3)cc1 the results were RECQ1 inh-1 inconclusive, RGS12 GoLoco inh -5%, TRb SRC2 PPI -2%, BLM helicase inh -20%, APE1 inh 20µM*, TexasRed fluor -4% and RECQ1 inh-2 inconclusive.
